The panel holds about 79,000 compounds, 15% with a hit somewhere; the sample as a whole holds those more often. No stated cut-off is given here; in the data, active means growth inhibition above about 70%; inactive means the rest.
Tests used:
[1] = NCI Yeast Anticancer Drug Screen. Data for the rad50 strain (AID 155);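 further: 0% = growth of vehicle-only cultures of the same strain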; conditions: S. cerevisiae rad50 strain growth inhibition; at 50.0 µM; active compounds read high
Outline: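 DNA repair mutant yeast, compound exposure, growth read-out; inhibition is taken relative to vehicle.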

[2] = NCI Yeast Anticancer Drug Screen. Data for the mec2-1 strain (AID 157); conditions: S. cerevisiae mec2-1 strain, at 50.0 µM, active compounds read high
Outline: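 Compounds were applied to mec2-1 yeast cells. Their growth was then compared with that of vehicle-treated cultures to give growth inhibition.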

[3] = NCI Yeast Anticancer Drug Screen. Data for the sgs1 mgt1 strain (AID 161);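 further: 0% = growth of cultures given vehicle only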; conditions: S. cerevisiae sgs1 mgt1 strain, at 50.0 µM, active compounds read high
Outline: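 Yeast cells carrying a defined DNA-repair defect were exposed to test compounds. Growth inhibition was measured relative to vehicle-treated controls.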

[4] = NCI Yeast Anticancer Drug Screen. Data for the cln2 rad14 strain (AID 165);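 further: 0% = growth equal to vehicle treated cultures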; conditions: S. cerevisiae cln2 rad14 strain, at 50.0 µM, active compounds read high
Outline: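 Strain: cln2 rad14 yeast, altered in cell cycle control and DNA damage repair. Read-out: growth inhibition vs vehicle.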

[5] = NCI Yeast Anticancer Drug Screen. Data for the bub3 strain (AID 167); conditions: S. cerevisiae bub3 mutant strain, at 50.0 µM, active compounds read high
Outline: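 In this screen, a yeast mutant lacking normal mitotic checkpoint function is challenged with compound. Relative growth versus vehicle gives the inhibition value.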

[6] = NCI Yeast Anticancer Drug Screen. Data for the mlh1 rad18 strain (AID 175); conditions: S. cerevisiae mlh1 rad18 strain growth inhibition; at 50.0 µM; active compounds read high
Outline: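 A repair-deficient yeast strain is exposed to test compound, and growth is scored relative to vehicle-treated controls.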

Measured: growth inhibition

c1ccc(N(c2ccccc2)C(c2ccccc2)(c2ccccc2)c2ccccc2)cc1
inactive: [1] 12.6% | [2] -2.65% | [3] 1.1% | [4] -36.3% | [5] -0.85% | [6] 7.85%

CCOC(=O)OC1C(OC)OC2COC(c3ccccc3)OC2C1OC(=O)OCC (stereo not drawn)
inactive: [1] -1.4% | [2] -13.3% | [3] -20% | [4] -15.7% | [5] -2.25% | [6] 11.4%

Cc1cc(OCCCC(=O)O)ccc1Cl
inactive: [1] 51.8% | [2] 30.7% | [3] 54.1% | [4] 34.9% | [5] 49.1% | [6] 52.1%

COc1ccc(CC2OC(C)CC(C)(C)O2)cc1 (stereo not drawn)
inactive: [1] 38.2% | [2] -12.2% | [3] 4.75% | [4] -55.8% | [5] -4.5% | [6] 37.2%

CC(=O)Nc1ccc(OC(C)=O)cc1N
inactive: [1] -8.9% | [2] -8.15% | [3] 2.9% | [4] -8.95% | [5] 2.95% | [6] 1%

Cc1c(C)c2ccc(OCC(O)COC(C)C)c(C)c2oc1=O (stereo not drawn)
inactive: [1] -10.7% | [2] -5.5% | [3] -2.15% | [4] -5.95% | [5] -1.95% | [6] -29.6%

COC(CCCl)c1ccccc1 (stereo not drawn)
inactive: [1] 1.2% | [2] -21.2% | [3] -9.8% | [4] 8.25% | [5] -12.7% | [6] 6.9%

O=c1[nH]c(C(Cl)(Cl)Cl)nc2ccc(Cl)cc12
inactive: [1] -0.3% | [2] 8.6% | [3] -1.95% | [4] 11.8% | [5] -10.1% | [6] -12.1%

COC1CCC(/C(C#N)=C/C2CCC(NC(C)=O)CC2)CC1 (stereo not drawn)
inactive: [1] 3.95% | [2] 0.65% | [3] 25.9% | [4] 1% | [5] 22.1% | [6] 5.2%

CC(CNC(N)=O)(CNC(N)=O)c1ccccc1
inactive: [1] -4.75% | [2] -9.05% | [3] -11.8% | [4] -21.6% | [5] -0.45% | [6] -25.1%

NC(=O)C1OC1(c1ccccc1)c1ccccc1 (stereo not drawn)
inactive: [1] 20.8% | [2] 5.2% | [3] 3.05% | [4] -2.1% | [5] 4.15% | [6] 3.15%

CSc1nc(NC2OC(CO)C(O)C(O)C2O)c(Br)c(=O)n1C (stereo not drawn)
inactive: [1] 0.4% | [2] -1.7% | [3] -6.3% | [4] -8.75% | [5] -2.75% | [6] 20.1%

ClC(Cl)(Cl)C(=NNc1ccccc1)C(Cl)(Cl)Cl
inactive: [1] -0.1% | [2] 16.4% | [3] 30.4% | [4] 50.5% | [5] 30.6% | [6] 69.5%

Cc1cc(Br)cc2c1NC(=O)C(C)C2C (stereo not drawn)
inactive: [1] -2.95% | [2] 12.7% | [3] -24.6% | [4] -8.95% | [5] -3.35% | [6] 1.1%

CCC(O)C(CC)[N+](=O)[O-] (stereo not drawn)
inactive: [1] -4.45% | [2] -17.4% | [3] -2.75% | [4] 4.05% | [5] -2.8% | [6] 5.5%

Nc1ncnc2c1ccn2Cc1c(Cl)cccc1Cl
inactive: [1] 2.05% | [2] -0.2% | [3] 7.1% | [4] -2.75% | [5] 23.9% | [6] 5.4%

COc1cccc(N2CCN(CC(O)COc3ccc(N)cc3)CC2)c1 (stereo not drawn)
inactive: [1] 36.1% | [2] 25.1% | [3] 31.9% | [4] 30.6% | [5] 25.1% | [6] 44%

CC(=O)OCC1OC(n2c3c(cc(C#N)c2=S)CCCCC3)C(OC(C)=O)C(OC(C)=O)C1OC(C)=O (stereo not drawn)
inactive: [1] 27.1% | [2] -1.7% | [3] 3.1% | [4] -32.9% | [5] -0.8% | [6] -7.1%

COc1cc(C(=O)Oc2c(C#N)sc3c2c(=O)n(-c2ccccc2)c(=S)n3-c2ccccc2)cc(OC)c1OC
inactive: [1] 22.8% | [2] 3.2% | [3] 12.1% | [4] 10.2% | [5] 21.9% | [6] 20.5%

COc1ccc(C=Nc2cc([N+](=O)[O-])ccc2O)cc1
inactive: [1] 8.5% | [2] -2.75% | [3] 3.75% | [4] -9.45% | [5] 25.5% | [6] 3%

CCOC(=O)C(C(C)=O)C(CC(=O)OC)NC(=O)OCc1ccccc1 (stereo not drawn)
inactive: [1] -24.5% | [2] -21.9% | [3] -60.6% | [4] -57.2% | [5] -32.2% | [6] -35.5%

O/N=C/c1ccc(Cc2ccccc2)o1
inactive: [1] 15.7% | [2] 19.6% | [3] 11.2% | [4] -18.8% | [5] -11.3% | [6] 25.9%

COc1ccc(/C(C)=N/[O-])cc1CS[n+]1ccccc1
inactive: [1] 15.1% | [2] 27.7% | [3] 47.4% | [4] -4.4% | [5] 59.2% | [6] 48.6%

CCOC(=O)CC/C(=C\NC(=O)c1ccccc1)NC(=O)c1ccccc1
inactive: [1] -9% | [2] -26.4% | [3] -21.6% | [4] 16.2% | [5] -9.55% | [6] 1.9%

C/C(=N/NS(=O)(=O)c1ccc(C)cc1)C(C)C
inactive: [1] 3.05% | [2] 1.75% | [3] 10.8% | [4] -6.85% | [5] 3.4% | [6] 23.8%

O=C(OCC1OC(OC(=O)c2ccccc2)C(F)C1OC(=O)c1ccccc1)c1ccccc1 (stereo not drawn)
inactive: [1] -2.65% | [2] -18.6% | [3] 7.15% | [4] -20.1% | [5] -8.25% | [6] 7.9%

Cc1cccc(O)c1
inactive: [1] -11.7% | [2] -9.8% | [3] -42% | [4] -16.4% | [5] -4.65% | [6] -39.2%

O=C(c1ccccc1)[C@H]1Nc2ccc(Cl)cc2[C@H]2CCC[C@@H]12
inactive: [1] -2.4% | [2] -30.2% | [3] 0.1% | [4] 10.2% | [5] -14.6% | [6] -17.1%

CN(c1ccccc1)c1nc(=[N+](C)C)ss1
inactive: [1] 35.4% | [2] 26.5% | [3] 17% | [4] 24.1% | [5] 4.3% | [6] 31.8%

CC1C(=O)C(c2ccccc2)(c2ccccc2)CC[N+]1(C)C (stereo not drawn)
inactive: [1] 1.1% | [2] 5.4% | [3] 2.8% | [4] -13.7% | [5] 4.1% | [6] 10.4%

CC(C)c1ccccc1NC(=O)C(=O)Cc1nc2ccccc2s1
inactive: [1] 23.2% | [2] 7.2% | [3] 19.7% | [4] -36.1% | [5] 38.3% | [6] 51.4%

O=C(Nc1ccc(Cl)cc1)c1cc2c(cc1Cl)Sc1nccn1S2(=O)=O
inactive: [1] -4.85% | [2] -11.7% | [3] -1.65% | [4] -25.4% | [5] 2.35% | [6] 16.9%

Nc1c(Cl)ncnc1Nc1cccc(C(F)(F)F)c1
inactive: [1] 9.9% | [2] 38.4% | [3] 53.1% | [4] 10.1% | [5] 41.6% | [6] 66.5%

O=C1OC(c2ccc(Cl)cc2)=N/C1=C\c1c(Cl)cccc1Cl
inactive: [1] 6.9% | [2] -1.3% | [3] 11.9% | [4] 11.9% | [5] 5.9% | [6] -13.7%

O=C(CP(=O)(c1ccccc1)c1ccccc1)c1cccc(C(=O)CP(=O)(c2ccccc2)c2ccccc2)c1
inactive: [1] -6.35% | [2] -10.1% | [3] -7.05% | [4] -15.7% | [5] -21.1% | [6] -2.4%

CCCCCCCCC1CO1 (stereo not drawn)
inactive: [1] 0.9% | [2] 3.55% | [3] -10.8% | [4] -19.5% | [5] -3.95% | [6] -6.85%

CCNC(=O)NCc1cccc2ccccc12
inactive: [1] -0.05% | [2] -8.15% | [3] -7.15% | [4] -74.2% | [5] 5.15% | [6] -1.6%

NC1NC(=O)C(CCCOc2ccc([N+](=O)[O-])cc2)C(c2ccccc2)N1 (stereo not drawn)
inactive: [1] 3.55% | [2] -11.8% | [3] 6.6% | [4] 2.35% | [5] 21.8% | [6] 10.4%

From PubChem BioAssay (NCI)
